Screens as filed in PubChem.
Most compounds without a hit are left out; they make up all but 1.1% or so of the library.
gsp ag: activates gsp, the McCune-Albright syndrome mutation | gsp mutant cells, cAMP HTRF, 30 min | Potency, µM (top dose mostly 76.9 µM), most hits filed as activators | 340,000 tested, 0.13% active | AID 624287; active means well fitted activation curve with a large enough effect; inconclusive means small, poorly fitted or top-dose-only effect, or another doubt; inactive means no such curve, though single readings can be large or run the other way; cell line not stated here;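 further: phosphodiesterase inhibitor Ro 20-1724 added with compounds to block cAMP breakdown; nearly all actives have a fitted effect of over 60% in size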
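Cells in DMEM/10% FBS with G418 were pretreated with compounds in DMSO plus […] (300 uM stock) for 30 min at 37C. cAMP was measured by HTRF (cAMP-d2 plus anti-cAMP antibody-K) after 30 min at room temperature.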
TRPV1 PAM: potentiators of human vanilloid receptor 1 (TRPV1) | AID 540277 | TRPV1-expressing cells, Fluo-8 calcium influx, capsaicin EC20 potentiation | 320,000 tested, 0.02% active | Q8NER1 | potentiation, % at 8.33 µM; in the data active means potentiation above about 80%; inconclusive means between about 30% and that limit
Target sequence (Q8NER1 whole entry, looked up): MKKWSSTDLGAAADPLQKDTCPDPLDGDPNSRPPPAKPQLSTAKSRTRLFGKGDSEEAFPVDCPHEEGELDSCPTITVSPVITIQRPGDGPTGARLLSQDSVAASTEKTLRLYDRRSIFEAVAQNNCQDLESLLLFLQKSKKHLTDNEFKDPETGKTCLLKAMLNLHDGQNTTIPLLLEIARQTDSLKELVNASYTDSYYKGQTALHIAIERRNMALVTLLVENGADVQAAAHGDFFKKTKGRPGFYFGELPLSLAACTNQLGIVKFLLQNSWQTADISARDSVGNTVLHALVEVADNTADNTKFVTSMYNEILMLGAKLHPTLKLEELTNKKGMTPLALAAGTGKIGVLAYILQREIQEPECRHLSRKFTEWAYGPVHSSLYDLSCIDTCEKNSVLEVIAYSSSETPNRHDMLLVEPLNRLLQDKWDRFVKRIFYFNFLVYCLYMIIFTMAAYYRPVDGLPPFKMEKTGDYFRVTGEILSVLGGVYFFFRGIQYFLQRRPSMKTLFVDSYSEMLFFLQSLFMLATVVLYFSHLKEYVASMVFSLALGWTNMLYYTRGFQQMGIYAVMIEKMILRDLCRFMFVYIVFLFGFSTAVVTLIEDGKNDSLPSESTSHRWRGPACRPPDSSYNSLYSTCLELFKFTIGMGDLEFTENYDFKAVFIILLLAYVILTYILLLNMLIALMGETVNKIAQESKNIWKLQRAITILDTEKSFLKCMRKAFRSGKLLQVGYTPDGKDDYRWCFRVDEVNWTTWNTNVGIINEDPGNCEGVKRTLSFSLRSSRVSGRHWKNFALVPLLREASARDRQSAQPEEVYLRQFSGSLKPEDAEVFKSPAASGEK
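Fluo-8 calcium influx in TRPV1-expressing cells, kinetic read (ex 480/em 520 nm). Compound added and read 3 min for agonist activity, followed by capsaicin at EC20 final and 2 min further read for enhancement.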
gsp antag: antagonists of gsp mutant (McCune-Albright syndrome); AID 624288; Potency, µM (series often up to 76.9 µM), actives largely listed as inhibitors; gsp-mutant cells, cAMP HTRF, 30 min; 340,000 tested, 0.4% active; calls by dose curve; cell line not stated here;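 further: intracellular cAMP measured with PDE inhibitor Ro 20-1724 present during compound exposure; nearly all actives have a fitted effect of over 65% in size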
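G418-selected cells were plated in DMEM/10% FBS for 16-24 h at 37C, then treated with compounds plus the PDE inhibitor […] (300 uM solution added) for 30 min at 37C. Intracellular cAMP was measured by HTRF after 30 min lysis at room temperature.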
TRPV1 ag: agonists of human vanilloid receptor 1 (TRPV1). activation, % at 8.33 µM. AID 540275. 320,000 tested, 0.19% active. TRPV1-expressing cells, Fluo-8 calcium influx, agonist mode. Q8NER1; in the data active means activation above about 80%; inconclusive means between about 30% and that limit
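Cells expressing TRPV1 were dye-loaded with Fluo-8 and read kinetically: 10 s baseline, 3 min after compound (agonist portion), then 2 min after EC20 capsaicin (allosteric enhancer portion). Calcium-bound dye fluorescence at 480/520 nm.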
RXFP1 agonist: RXFP1 (human) receptor agonism; Q9HBX9; HEK293T-RXFP1 cAMP TR-FRET, 30 min; response scale: percent of porcine relaxin response, buffer zero; Potency, µM (titrated, usually from 57.5 µM), actives largely listed as activators; 370,000 tested, 0.3% active; active means well fitted activation curve with a large enough effect; inconclusive means small, poorly fitted or top-dose-only effect; further: nearly all actives have a fitted effect of over 60% in size
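HEK293 cells stably expressing RXFP1, treated 30 min at 37C with compounds plus PDE4 inhibitor Ro 20174; cAMP measured by HTRF TR-FRET. Normalized to buffer and 29 nM porcine relaxin; EC50 by Hill fit.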
RXFP1 antag: antagonists of human relaxin receptor RXFP1. HEK293-RXFP1, relaxin-stimulated cAMP HTRF, 30 min; hits give low values. AID 1259400. activity change, negative = inhibition, % at 57.5 µM. 350,000 tested, 0.59% active;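 active means activity change of -60% or lower, but not beyond a set lower limit; inconclusive means change between -60% and -40%, or beyond the set limit; inactive means change above -40%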
Large screens that a line does not name were inactive; ! = not active in a repeat.

CCC(Cc1ccccc1)NS(=O)(=O)c1c(C)nc2scc(C)n2c1=O (stereo not given)	none
O=C(CCS(=O)(=O)c1ccccc1)Nc1nc2cc3c(cc2s1)OCO3	gsp antag 50µM
CC(C)c1ccccc1NC(=S)NC(=O)C1CCCCC1	gsp ag inconclusive, RXFP1 antag -65 (no result: TRPV1 PAM, TRPV1 ag, RXFP1 agonist)
O=C(COC(=O)C1=COCCO1)NC1CCCCCCC1	none
CCCCOC(=O)c1ccc(NC(=O)Nc2ccc(OC)c(OC)c2)cc1	TRPV1 ag inconclusive
COC(=O)c1sc(N2C(=O)C(O)=C(C(=O)c3ccc(C)o3)C2c2cccs2)nc1C (stereo not given)	gsp ag inconclusive, RXFP1 agonist 13µM
O=c1[nH][nH]c2cc([N+](=O)[O-])ccc12	RXFP1 antag inconclusive (no result: TRPV1 PAM, TRPV1 ag, RXFP1 agonist)
CCN(CC)S(=O)(=O)c1ccc(N2CCCC2)c(NS(=O)(=O)c2ccc(F)cc2)c1	gsp ag 25µM
O=C(NCc1cc([N+](=O)[O-])ccc1O)c1cc(-c2ccncc2)nc2ccccc12	gsp ag inconclusive, gsp antag 39.8µM, RXFP1 antag inconclusive
O=C(Nc1ccc(F)cc1F)c1ccc(-n2cccn2)nc1	TRPV1 ag inconclusive
OCCC1CN(Cc2cn[nH]c2C2CCCCC2)CCN1C1CCCC1 (stereo not given)	none
Oc1ccc(/C=N/NC(=S)NC2CC3CCC2C3)cc1 (stereo not given)	none
NC(=O)c1cccc(N=Cc2cc(Cl)cc(Cl)c2O)c1	none
CC(C)OCCCNc1nc(-c2ccccc2)nc2ccccc12	gsp antag inconclusive, TRPV1 ag inconclusive
O=C1COc2ccc(S(=O)(=O)N3CCN(c4ccccc4)CC3)cc2N1	none
COc1cc(N2Cc3ccccc3C2)ccc1C=O	TRPV1 PAM 93.7
CC(OC(=O)c1ccc2c(c1)OCCO2)C(=O)NC1CCCCC1C (stereo not given)	RXFP1 antag -72.5
CC(C)N=c1scc(-c2ccco2)n1/N=C/c1ccc(O)c(O)c1	gsp antag inconclusive (no result: RXFP1 antag)
CCN1C[C@@H]2[C@@H]3C(=O)N(Cc4ccccc4)C(=O)[C@@H]3[C@](C)(C1=O)N2C(=O)c1ccc(F)cc1	none (no result: TRPV1 PAM, TRPV1 ag, RXFP1 agonist, RXFP1 antag)
Cc1nn(CC(=O)N2CCN(c3cccc(C(F)(F)F)c3)CC2)c(=O)c2cccn12	gsp ag inconclusive, RXFP1 agonist 35µM!
Cc1cc(C)n(-c2nc(NCCN(C)C)c3c4c(sc3n2)COC(C)(C)C4)n1	RXFP1 antag -72
CCCCCC(=O)Nc1ccc(C(=O)CN2C(=O)NC3(CCCCCC3)C2=O)cc1	RXFP1 antag -90
CN1Cc2cc(C(=O)N3CCC(C4CCNCC4)CC3)ccc2NC(CC(=O)O)C1=O (stereo not given)	none (no result: gsp ag, TRPV1 PAM, gsp antag, TRPV1 ag, RXFP1 agonist)
CC(=O)c1c(C)oc2ccc(NS(=O)(=O)c3ccc(F)cc3C)cc12	gsp antag 25.1µM
O=C(c1cnccn1)N1CCc2ccccc2C1	none
O=C(c1ccc(-c2cccc(C(F)(F)F)c2)o1)N1CCOCC1	TRPV1 ag 86
CCCCNC(=S)NNC(=O)C1=NN(c2cc(C)ccc2C)C(=O)CC1	none
CC(=O)c1ccc(Nc2nc(=O)c3cccnc3s2)cc1	gsp ag 10µM, RXFP1 agonist inconclusive
CCOc1cc2[nH]c(=S)n(Cc3ccc(C(=O)NCCCOC)cc3)c(=O)c2cc1OCC	RXFP1 agonist inconclusive
Cc1cccc(N=Cc2cc(Br)cc(Cl)c2O)c1	RXFP1 antag -63.6
CC(NCc1cccc(OCc2ccccc2)c1)C(O)c1ccccc1 (stereo not given)	none
COc1cccc(-c2cc(C(=O)N3CCN(S(=O)(=O)c4ccc(Br)cc4)CC3)[nH]n2)c1	none
CCOC(=O)c1nc2sc3c(c2c(=O)n1C(C)C(=O)OCC)CCCC3 (stereo not given)	TRPV1 ag 80, RXFP1 antag -61
